Measured values reported in PubChem BioAssay (Tox21).
Unmarked numbers belong to inactive results. Records with an inconclusive call do not appear. Entries that show only a call come without a potency. Activity calls are given as the source filed them. Calls follow the shape of the dose curve; as a rule, active = well fitted curve in the direction sought with a large enough effect in the repeat runs; inconclusive = weak or mixed curves; inactive = no such curve, though single readings can be large; an effect the other way counts as inactive or inconclusive.

What was measured:
[1] = qHTS RealTime-Glo MT Cell Viability Assay in HEK293 cells - 16 hour (AID 1224872); also: top concentration of the series differs between compounds; nearly all actives have a fitted effect of over 50% in size
In short: (§1)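 HEK293 cells were seeded at 600 cells/well together with NanoLuc luciferase and cell-permeant prosubstrate, preincubated 5 h at 37 C/5% CO2, then given compound in DMSO by pintool. Luminescence from viable-cell prosubstrate reduction was read repeatedly over 40 h.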

[2] = qHTS RealTime-Glo MT Cell Viability Assay in HepG2 cells - 8 hour (AID 1224873); also: nearly all actives have a fitted effect of over 55% in size
In short: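 HepG2 cells mixed with RealTime-Glo MT reagents (NanoLuc plus cell-permeant prosubstrate) were seeded at 600 cells/well, incubated 5 h at 37 C/5% CO2, then pinned with compounds in DMSO; nonlytic luminescence tracked viability during 40 h treatment.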

[3] = qHTS RealTime-Glo MT Cell Viability Assay in HEK293 cells - 40 hour (AID 1224874); conditions: RealTime-Glo luminescence; max response: stronger effect = lower value; also: nearly all actives have a fitted effect of over 50% in size
In short: (§2)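 Kinetic, non-lysing viability readout. Seed HEK293 (600/well) with reagent, incubate 5 h at 37 C/5% CO2, pin 23 nL compound in DMSO, incubate at 37 C, read luminescence at 0, 8, 16, 24, 32, 40 h.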

[4] = A CellTox Green Cytotoxicity Assay to monitor cytotoxicity in HEK293 cells - 24 hour (AID 1224875); also: nearly all actives have a fitted effect of over 45% in size; also: potency is read from the fitted curve at half-maximal effect; as to activity change: series mostly up to about 77 µM
In short: (§3)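 Real-time, in one plate: 600 HEK293 cells/well with dead-cell DNA dye, pinned compound after 5 h, 37 C incubation over 40 h; viable cells give no appreciable fluorescence.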

[5] = qHTS RealTime-Glo MT Cell Viability Assay in HepG2 cells - 32 hour (AID 1224877); also: nearly all actives have a fitted effect of over 55% in size
In short: (§4)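 HepG2 cells were seeded at 600 cells/well together with NanoLuc luciferase and a cell-permeant prosubstrate, preincubated 5 h at 37 C/5% CO2, then pin-dosed with compounds in DMSO. Nonlytic luminescence from viable cells was read at each time point.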

[6] = A CellTox Green Cytotoxicity Assay to monitor cytotoxicity in HEK293 cells - 32 hour (AID 1224881); also: nearly all actives have a fitted effect of over 40% in size; also: potency is read from the fitted curve at half-maximal effect
In short: as §3

[7] = A CellTox Green Cytotoxicity Assay to monitor cytotoxicity in HepG2 cells - 0 hour (AID 1224882); also: nearly all actives have a fitted effect of over 35% in size
In short: (§5)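 Cytotoxicity was tracked as dead-cell DNA fluorescence in HepG2 cells treated with test compounds at 37 C; each time-point value comes from one kinetic series spanning 0, 8, 16, 24, 32 and 40 h.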

[8] = A CellTox Green Cytotoxicity Assay to monitor cytotoxicity in HEK293 cells - 8 hour (AID 1224884); also: nearly all actives have a fitted effect of over 35% in size; also: potency is read from the fitted curve at half-maximal effect
In short: as §3

[9] = qHTS RealTime-Glo MT Cell Viability Assay in HEK293 cells - 24 hour (AID 1224886); also: top concentration of the series differs between compounds; nearly all actives have a fitted effect of over 50% in size
In short: as §1

[10] = qHTS RealTime-Glo MT Cell Viability Assay in HEK293 cells - 8 hour (AID 1224887); also: top concentration of the series differs between compounds; nearly all actives have a fitted effect of over 50% in size
In short: as §2

[11] = A CellTox Green Cytotoxicity Assay to monitor cytotoxicity in HEK293 cells - 16 hour (AID 1224888); also: nearly all actives have a fitted effect of over 35% in size
In short: as §3

[12] = qHTS RealTime-Glo MT Cell Viability Assay in HepG2 cells - 0 hour (AID 1224889); also: nearly all actives have a fitted effect of over 50% in size
In short: as §4

[13] = A CellTox Green Cytotoxicity Assay to monitor cytotoxicity in HepG2 cells - 8 hour (AID 1224890); also: nearly all actives have a fitted effect of over 45% in size; also: potency is read from the fitted curve at half-maximal effect
In short: as §5

[14] = A CellTox Green Cytotoxicity Assay to monitor cytotoxicity in HepG2 cells - 16 hour (AID 1224876); also: nearly all actives have a fitted effect of over 45% in size; also: potency is read from the fitted curve at half-maximal effect
In short: as §5

[15] = A CellTox Green Cytotoxicity Assay to monitor cytotoxicity in HepG2 cells - 24 hour (AID 1224878); also: nearly all actives have a fitted effect of over 45% in size; also: potency is read from the fitted curve at half-maximal effect
In short: as §5

[16] = A CellTox Green Cytotoxicity Assay to monitor cytotoxicity in HepG2 cells - 40 hour (AID 1224879); also: nearly all actives have a fitted effect of over 40% in size; also: potency is read from the fitted curve at half-maximal effect
In short: as §5

[17] = qHTS RealTime-Glo MT Cell Viability Assay in HEK293 cells - 0 hour (AID 1224880)
In short: as §2

[18] = A CellTox Green Cytotoxicity Assay to monitor cytotoxicity in HepG2 cells - 32 hour (AID 1224883); also: nearly all actives have a fitted effect of over 50% in size; also: potency is read from the fitted curve at half-maximal effect
In short: as §5

[19] = qHTS RealTime-Glo MT Cell Viability Assay in HepG2 cells - 16 hour (AID 1224885); also: nearly all actives have a fitted effect of over 50% in size
In short: as §4

## O=[N+]([O-])CCO
[1]
  Potency: inactive
[2]
  outcome: inactive
[3]
  max response: 3.11%
[4]
  Potency: inactive
[5]
  Potency: inactive
[6]
  Potency: inactive
[7]
  outcome: inactive
[8]
  Potency: inactive
[9]
  Potency: inactive
[10]
  Potency: inactive
[11]
  Potency: inactive
[12]
  outcome: inactive
[13]
  Potency: inactive

## CN(CCO)CCO
[1]
  Potency: inactive
[2]
  outcome: inactive
[3]
  max response: -0.53%
[4]
  Potency: inactive
[14]
  Potency: inactive
[5]
  Potency: inactive
[15]
  Potency: inactive
[16]
  Potency: inactive
[17]
  outcome: inactive
[6]
  Potency: inactive
[7]
  outcome: inactive
[18]
  Potency: inactive
[19]
  Potency: inactive
[9]
  Potency: inactive
[10]
  Potency: inactive
[11]
  Potency: inactive
[13]
  Potency: inactive

## C/C=C/CC#N
[1]
  Potency: inactive
[2]
  outcome: inactive
[3]
  max response: 9.52%
[14]
  Potency: inactive
[5]
  Potency: inactive
[16]
  Potency: inactive
[17]
  outcome: inactive
[7]
  outcome: inactive
[18]
  Potency: inactive
[19]
  Potency: inactive
[9]
  Potency: inactive
[10]
  Potency: inactive
[12]
  outcome: inactive
[13]
  Potency: inactive

## C[C@]12C=CC(=O)C=C1CC[C@@H]1[C@@H]2CC[C@@]2(C)[C@H]1CC[C@]2(C)O
[1]
  Potency: inactive
[2]
  outcome: inactive
[3]
  max response: -19.7%
[4]
  Potency: inactive
[14]
  Potency: inactive
[5]
  Potency: inactive
[15]
  Potency: inactive
[17]
  outcome: inactive
[6]
  Potency: inactive
[7]
  outcome: inactive
[18]
  Potency: inactive
[19]
  Potency: inactive
[9]
  Potency: inactive
[10]
  Potency: inactive
[11]
  Potency: inactive
[12]
  outcome: inactive
[13]
  Potency: inactive

## CN(C)C(=O)Oc1cc(OC(=O)N(C)C)cc(C(O)CNC(C)(C)C)c1 (stereo unspecified)
[1]
  Potency: inactive
[2]
  outcome: inactive
[3]
  max response: -1.56%
[4]
  Potency: inactive
[14]
  Potency: inactive
[5]
  Potency: inactive
[16]
  Potency: inactive
[17]
  outcome: inactive
[6]
  Potency: inactive
[7]
  outcome: inactive
[18]
  Potency: inactive
[19]
  Potency: inactive
[9]
  Potency: inactive
[10]
  Potency: inactive
[12]
  outcome: inactive
[13]
  Potency: inactive

## CC(=O)OCC1=C(C(=O)O)N2C(=O)[C@@H](N)[C@H]2SC1
[1]
  activity change, negative = cytotoxicity: 5.5% [at 15.8 µM]
[2]
  viability change, negative = cytotoxic: 1.05% [at 15.8 µM]
[3]
  max response: 21.8%
[4]
  activity change: 11.8% [at 15.8 µM, stronger effect = higher value]
[14]
  cytotoxicity increase: 0.706% [at 15.8 µM]
[5]
  activity change, negative = cytotoxic: 0.0723% [at 15.8 µM]
[16]
  cytotoxicity increase: -2.77% [at 15.8 µM]
[17]
  activity change, negative = cytotoxicity: -1.9% [at 15.8 µM]
[6]
  cytotoxicity increase: -3.48% [at 15.8 µM]
[7]
  cytotoxicity: -8.52% [at 15.8 µM]
[18]
  cytotoxicity increase: 0.0293% [at 15.8 µM]
[9]
  activity change, negative = cytotoxicity: 11.4% [at 15.8 µM]
[10]
  activity change, negative = cytotoxicity: -14.1% [at 15.8 µM]
[11]
  activity change: 2.87% [at 15.8 µM, stronger effect = higher value]
[12]
  activity change, negative = cytotoxicity: -5.45% [at 15.8 µM]
[13]
  cytotoxicity increase: 1.96% [at 15.8 µM]

## COc1ccc2c(C(=O)c3ccc(Cl)cc3)c(C)n(CC(=O)O)c2c1
[1]
  Potency: inactive
[2]
  outcome: inactive
[3]
  max response: 3.79%
[4]
  Potency: inactive
[14]
  Potency: inactive
[5]
  Potency: inactive
[16]
  Potency: inactive
[6]
  Potency: inactive
[7]
  outcome: inactive
[18]
  Potency: inactive
[8]
  Potency: inactive
[19]
  Potency: inactive
[9]
  Potency: inactive
[11]
  Potency: inactive
[12]
  outcome: inactive
[13]
  Potency: inactive

## CCC(=O)c1ccc(Cl)cc1
[2]
  outcome: inactive
[4]
  Potency: inactive
[14]
  Potency: inactive
[5]
  Potency: inactive
[15]
  Potency: inactive
[16]
  Potency: inactive
[6]
  Potency: inactive
[7]
  outcome: inactive
[18]
  Potency: inactive
[8]
  Potency: inactive
[19]
  Potency: inactive
[9]
  Potency: inactive
[11]
  Potency: inactive
[12]
  outcome: inactive
[13]
  Potency: inactive

## C=CCc1cc(OC)c2c(c1)OCO2
[1]
  Potency: inactive
[2]
  outcome: inactive
[3]
  max response: 8.43%
[14]
  Potency: inactive
[5]
  Potency: inactive
[15]
  Potency: inactive
[16]
  Potency: inactive
[17]
  outcome: inactive
[7]
  outcome: inactive
[18]
  Potency: inactive
[19]
  Potency: inactive
[9]
  Potency: inactive
[10]
  Potency: inactive
[12]
  outcome: inactive
[13]
  Potency: inactive

## O=C(Cl)c1ccccc1
[1]
  Potency: inactive
[2]
  outcome: inactive
[3]
  max response: -3.78%
[4]
  Potency: inactive
[14]
  Potency: inactive
[5]
  Potency: inactive
[15]
  Potency: inactive
[16]
  Potency: inactive
[17]
  outcome: inactive
[6]
  Potency: inactive
[7]
  outcome: inactive
[18]
  Potency: inactive
[8]
  Potency: inactive
[9]
  Potency: inactive
[11]
  Potency: inactive
[13]
  Potency: inactive

## ClCOCCl
[1]
  Potency: inactive
[2]
  outcome: inactive
[3]
  max response: 12.2%
[4]
  Potency: inactive
[14]
  Potency: inactive
[5]
  Potency: inactive
[15]
  Potency: inactive
[16]
  Potency: inactive
[17]
  outcome: inactive
[6]
  Potency: inactive
[7]
  outcome: inactive
[18]
  Potency: inactive
[19]
  Potency: inactive
[9]
  Potency: inactive
[10]
  Potency: inactive
[11]
  Potency: inactive
[13]
  Potency: inactive

## CC(C)NCC(O)c1ccc([N+](=O)[O-])cc1 (stereo unspecified)
[1]
  Potency: inactive
[2]
  outcome: inactive
[3]
  max response: 6.95%
[4]
  Potency: inactive
[14]
  Potency: inactive
[5]
  Potency: inactive
[15]
  Potency: inactive
[17]
  outcome: inactive
[6]
  Potency: inactive
[18]
  Potency: inactive
[8]
  Potency: inactive
[19]
  Potency: inactive
[9]
  Potency: inactive
[11]
  Potency: inactive
[12]
  outcome: inactive
[13]
  Potency: inactive

## CC(C)(C)NC[C@H](O)c1ccc(O)cc1Cl
[1]
  Potency: inactive
[2]
  outcome: inactive
[3]
  max response: 4.05%
[4]
  Potency: inactive
[14]
  Potency: inactive
[5]
  Potency: inactive
[16]
  Potency: inactive
[17]
  outcome: inactive
[6]
  Potency: inactive
[7]
  outcome: inactive
[18]
  Potency: inactive
[8]
  Potency: inactive
[9]
  Potency: inactive
[10]
  Potency: inactive
[13]
  Potency: inactive

## COC(=O)[C@@H](N)CCCN/C(N)=N/[N+](=O)[O-]
[1]
  Potency: inactive
[2]
  outcome: inactive
[3]
  max response: 6.22%
[4]
  Potency: inactive
[14]
  Potency: inactive
[5]
  Potency: inactive
[15]
  Potency: inactive
[16]
  Potency: inactive
[17]
  outcome: inactive
[6]
  Potency: inactive
[7]
  outcome: inactive
[18]
  Potency: inactive
[9]
  Potency: inactive
[10]
  Potency: inactive
[11]
  Potency: inactive
[12]
  outcome: inactive
[13]
  Potency: inactive

## CCCN1CCC[C@@H]2Cc3nc(N)ncc3C[C@H]21
[1]
  Potency: inactive
[2]
  outcome: inactive
[3]
  max response: 3.64%
[4]
  Potency: 16.9 µM (active)
[14]
  Potency: 21.3 µM (active)
[5]
  Potency: inactive
[15]
  Potency: 21.3 µM (active)
[16]
  Potency: 21.3 µM (active)
[6]
  Potency: 16.9 µM (active)
[18]
  Potency: 21.3 µM (active)
[8]
  Potency: 19 µM (active)
[19]
  Potency: inactive
[9]
  Potency: inactive
[10]
  Potency: inactive
[12]
  outcome: inactive
[13]
  Potency: 23.9 µM (active)
